According to PubChem BioAssay:
The source made the active and inactive calls.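 The calls were made as follows: active = z-score of at least 1.8 in each of two replicates, scored against plate mean and spread of sample wells; inactive = the rest.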

assay: galactose survival enhancers in mitochondrial complex I cybrids – cell-based, galactose medium, ATP luminescence, primary screen (AID 1645843); details: complex I mutant cybrid cells, 72 h, active compounds read high;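 also: positive z means more ATP and so rescue of galactose-driven cybrid death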

**Q.** For `O=c1cc(CCn2cccn2)nc(-c2ccc(CN3CCC[C@@H](O)C3)cc2)[nH]1`, which z-score is on record?
**A.** Its z-score is -0.025 (inactive).

**Q.** Which z-score does the source give for `Cc1ccc2c(C(=O)N3CCCC(C#N)C3)cc(-c3cnn(C(C)C)c3)nc2c1` (centres undefined) here?
**A.** The z-score was -0.52 (inactive).

**Q.** Which z-score does the source give for `Cc1occc1C(=O)Nc1ccccc1C(=O)N(C)Cc1ccccn1` here?
**A.** The z-score was -0.21 (inactive).

**Q.** For `Cc1cccc2c(C(=O)N(C)C(C)C)cc(-c3cnc(-c4cccnc4)nc3)nc12`, which z-score is on record?
**A.** Its z-score is -0.13 (inactive).

**Q.** Which z-score does the source give for `Cc1ccccc1-c1cccc(N2CCC(N3CCN(C)C(C)C3)CC2)c1` (centres undefined) here?
**A.** Its z-score is 1.36 (inactive).

**Q.** With `O=C(C1CCCCCC1)N1CCC(n2cc(-c3ccsc3)nn2)CC1` as the compound, how does the z-score read?
**A.** The z-score was -0.215 (inactive).

**Q.** With `CCN(CC)C(CNCc1ccc(OC)c(F)c1)c1ccco1` (centres undefined) as the compound, how does the z-score read?
**A.** The z-score was -0.84 (inactive).

**Q.** Which z-score does the source give for `c1ccc(CC2CCN(C3CCSC3)CC2)cc1` (centres undefined) here?
**A.** Its z-score is -0.3 (inactive).

**Q.** Which z-score does the source give for `Cc1nsc(NC(=O)NCc2cc(Cl)ccc2Cl)n1` here?
**A.** The z-score was -1.1 (inactive).

**Q.** Which z-score does the source give for `CC1Cc2cc(C(=O)N3CCC(n4cc(CCO)nn4)CC3)ccc2O1` (centres undefined) here?
**A.** Its z-score is 0.36 (inactive).

**Q.** With `CCc1c(C(=O)N2CCCN(C(C)=O)CC2)csc1C` as the compound, how does the z-score read?
**A.** Its z-score is -0.54 (inactive).

**Q.** Which z-score does the source give for `CC1CCc2c(sc3ncn(Cc4noc(C(C)C)n4)c(=O)c23)C1` (centres undefined) here?
**A.** Its z-score is -0.525 (inactive).

**Q.** With `Cc1ccsc1C(=O)N1CCC(n2cc(C(C)(C)O)nn2)CC1` as the compound, how does the z-score read?
**A.** Its z-score is -0.505 (inactive).

**Q.** With `O=C(CC1CCCCCC1)N1CCC(n2cc(C3CC3)nn2)CC1` as the compound, how does the z-score read?
**A.** The z-score was -0.455 (inactive).

**Q.** Which z-score does the source give for `CN1CCN(CC(C)(C)C)CC1CCO` (centres undefined) here?
**A.** The z-score was -0.57 (inactive).

**Q.** With `O=C(NC(Cn1cccn1)c1ccccc1)c1ccc2nccnc2c1` (centres undefined) as the compound, how does the z-score read?
**A.** The z-score was 1.25 (inactive).

**Q.** With `CC(C)C1=NOC(c2nc(C(C)c3ccccc3)no2)C1` (centres undefined) as the compound, how does the z-score read?
**A.** Its z-score is -0.83 (inactive).

**Q.** Which z-score does the source give for `Fc1cccc(-c2ccc(N3CCC(NC4CCNCC4)CC3)cc2)c1` here?
**A.** Its z-score is -1.3 (inactive).

**Q.** Which z-score does the source give for `CC(O)c1cn(CC2CCN(C(=O)CC3CCCCCC3)CC2)nn1` (centres undefined) here?
**A.** Its z-score is -0.54 (inactive).

**Q.** For `OC[C@@H](Cc1ccccc1)NC1CCCCCC1`, which z-score is on record?
**A.** The z-score was -0.55 (inactive).

**Q.** Which z-score does the source give for `O=C(Nc1ccc2nccnc2c1)c1csc(Cc2ccccc2)n1` here?
**A.** The z-score was -1.07 (inactive).

**Q.** With `Cc1ccc2nc(Cn3cnc4ccc(F)cc4c3=O)cn2c1` as the compound, how does the z-score read?
**A.** The z-score was -0.15 (inactive).

**Q.** Which z-score does the source give for `CN(CC1COc2ccccc2O1)C(=O)Nc1nncs1` (centres undefined) here?
**A.** The z-score was -0.295 (inactive).

**Q.** With `Cc1nn(C)cc1-c1ccnc(NCCc2nc(-c3ccccn3)no2)n1` as the compound, how does the z-score read?
**A.** The z-score was -0.82 (inactive).

**Q.** With `O=C(CN1CCOC1=O)NCCc1cccc(F)c1` as the compound, how does the z-score read?
**A.** The z-score was -0.505 (inactive).

**Q.** With `O=C1CC(C(=O)N2CCc3sccc3C2)c2cc(F)ccc2N1` (centres undefined) as the compound, how does the z-score read?
**A.** The z-score was 4.16 (active).

**Q.** Which z-score does the source give for `c1ccc(-c2nc3c(cnn3C3CCCCC3)[nH]2)c(Cn2cccn2)c1` here?
**A.** The z-score was 0.525 (inactive).

**Q.** For `CC(CCc1ccc(O)cc1)NC1CCCCCC1` (centres undefined), which z-score is on record?
**A.** The z-score was -0.855 (inactive).

**Q.** Which z-score does the source give for `CCC1(CC)CC1C(=O)N1CCC(n2cc(C3(O)CCCC3)nn2)CC1` (centres undefined) here?
**A.** Its z-score is -0.565 (inactive).

**Q.** With `COc1cc(C)c(CNC(C)CCCC(C)(C)O)c(C)c1C` (centres undefined) as the compound, how does the z-score read?
**A.** Its z-score is -0.435 (inactive).

**Q.** For `COC(C)(C)CCCC(C)CCN1CCC(n2cc(C(C)(C)N)nn2)CC1` (centres undefined), which z-score is on record?
**A.** The z-score was -0.52 (inactive).

**Q.** Which z-score does the source give for `COc1ccccc1OC(C)c1nc(Cc2cccc(C(F)(F)F)c2)no1` (centres undefined) here?
**A.** Its z-score is 0.51 (inactive).

**Q.** For `COc1cc(C)ccc1C(=O)N1CCC(Cn2cc(C3CC3)nn2)CC1`, which z-score is on record?
**A.** The z-score was -0.52 (inactive).

**Q.** For `Cc1ccc(C(=O)N2CCNC(=O)C2Cc2ccccc2)cc1F` (centres undefined), which z-score is on record?
**A.** Its z-score is -0.505 (inactive).

**Q.** Which z-score does the source give for `Cc1nsc(NC(=O)NCCC2CCCCCC2)n1` here?
**A.** Its z-score is -1.07 (inactive).

**Q.** For `O=C1NCCN(C(=O)c2cccc(-c3ccccc3)c2)C1Cc1ccccc1` (centres undefined), which z-score is on record?
**A.** Its z-score is 2.37 (active).

**Q.** Which z-score does the source give for `COc1ccc(C(C)=O)c(OC2(C(=O)O)CCSCC2)c1` here?
**A.** The z-score was -0.58 (inactive).

**Q.** For `CCCC(NC(=O)c1ccc[n+]([O-])c1)c1ccccc1` (centres undefined), which z-score is on record?
**A.** The z-score was -0.43 (inactive).

**Q.** With `CC(CCCC(C)(C)O)CCNCC1CCN(c2ccccc2)C1` (centres undefined) as the compound, how does the z-score read?
**A.** Its z-score is -0.605 (inactive).
